DT40 TDP1 no CPT – qHTS for Inhibitors of human tyrosyl-DNA phosphodiesterase 1 (TDP1): qHTS in cells in absence of CPT; Potency, µM (top dose mostly 46.2 µM), for the others: at the top dose activity change, negative = growth inhibition, most hits filed as inhibitors; 15% of 420,000 active; DT40 Tdp1-/- hTDP1 cells, no CPT, ATP luminescence, 48 h; AID 686978, 2013; also: potency is read from the fitted curve at half-maximal effect; nearly all actives have a fitted effect of over 55% in size
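A cellular qHTS used chicken DT40 cells lacking endogenous Tdp1 but carrying stably transfected human TDP1. Compounds were applied without camptothecin, and cell growth kinetics were judged by ATP-dependent luminescence after ≥48 hr.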
CtBP-E1A blk – inhibitors of CtBP/E1A interaction; AlphaScreen GST-E1A/His-CtBP binding, 1536-well; hits give low values; activity change, % (test concentration not listed); 0.49% of 340,000 active; in the data active = activity change below about -65%; inconclusive = mostly about -30% to -63%
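In 5 uL wells, 23 nL compound meets equimolar GST-E1A and His-CtBP (5X stock 125 nM each) for 2 h, 37 °C. Beads (5X, 50 ug/mL) then 1 h, 37 °C, dark.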
IL-1B inflam inh – blocks inflammasome-driven IL-1 beta release; THP-1 LPS/ATP IL-1B secretion, AlphaLISA, 16 h; hits give low values; activity change, % at 57.5 µM; 4.7% of 360,000 active; AID 743279; in the data active = activity change below about -50%; inconclusive = mostly about -30% to -49%
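Secreted IL-1B measured by AlphaLISA bead assay after 16 h compound exposure of THP-1 cells; compounds (final up to 57.5 uM) added 1 h before LPS (250 ng/mL) and ATP (1.25 mM) stimulation; lower signal means less secretion.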
TDP1 block – inhibitors of human tyrosyl-DNA phosphodiesterase TDP1 | recombinant TDP1, AlphaScreen DNA substrate cleavage | AID 485290 | Potency, µM (highest dose often 130 µM), inactives show at the highest dose activity change, negative = inhibition, most hits filed as inhibitors | Q9NUW8 | 0.28% of 350,000 active; also: potency is read from the fitted curve at half-maximal effect; nearly all actives have a fitted effect of over 40% in size
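Here, a 5' biotin and 3' phosphotyrosine-FITC DNA oligonucleotide reports Tdp1 activity: intact substrate bridges AlphaScreen beads, while cleavage leaves a 3' phosphate and drops signal. All incubations at room temperature.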
DT40 TDP1 CPT – DT40-hTDP1 cell growth loss with CPT; chicken DT40 Tdp1-/-;hTDP1 cells + 20 nM CPT, ATP luminescence, 48 h; Potency, µM (highest dose often 46.2 µM), for inactives: at the highest dose activity change, negative = growth inhibition, hits mostly inhibitors; 12% of 420,000 active; also: potency is read from the fitted curve at half-maximal effect; nearly all actives have a fitted effect of over 55% in size
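Cell growth measured by CellTiter-Glo luminescence after a minimum 48 h, 37 C compound exposure with 20 nM CPT in Tdp1-knockout DT40 cells stably expressing hTDP1, seeded 400/well; qHTS titration format.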
Six1-Eya2 inh – Six1/Eya2 interaction inhibition; Q15475+O00167; AlphaScreen GST-Six1/His-Eya2 binding, biochemical; hits give low values; activity change, % (no concentration beside the values); 0.56% of 360,000 active; AID 651725; in the data active = activity change below about -65%; inconclusive = mostly about -30% to -63%
Target sequence (O00167 whole entry, looked up): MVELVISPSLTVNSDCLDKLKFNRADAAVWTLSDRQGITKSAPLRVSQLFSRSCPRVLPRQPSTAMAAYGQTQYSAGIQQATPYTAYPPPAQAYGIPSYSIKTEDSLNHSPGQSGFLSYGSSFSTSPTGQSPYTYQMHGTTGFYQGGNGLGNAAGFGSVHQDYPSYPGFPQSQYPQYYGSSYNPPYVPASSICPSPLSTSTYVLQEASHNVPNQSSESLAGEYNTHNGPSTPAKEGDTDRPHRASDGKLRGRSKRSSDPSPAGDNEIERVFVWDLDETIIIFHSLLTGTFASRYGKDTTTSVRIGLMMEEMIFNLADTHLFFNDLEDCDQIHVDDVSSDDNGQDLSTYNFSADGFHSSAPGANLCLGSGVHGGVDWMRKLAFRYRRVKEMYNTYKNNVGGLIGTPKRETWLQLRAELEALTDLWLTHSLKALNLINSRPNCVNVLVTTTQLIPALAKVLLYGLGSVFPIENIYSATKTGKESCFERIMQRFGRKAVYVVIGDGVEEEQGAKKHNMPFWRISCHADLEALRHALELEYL
Target sequence (Q15475 whole entry, looked up): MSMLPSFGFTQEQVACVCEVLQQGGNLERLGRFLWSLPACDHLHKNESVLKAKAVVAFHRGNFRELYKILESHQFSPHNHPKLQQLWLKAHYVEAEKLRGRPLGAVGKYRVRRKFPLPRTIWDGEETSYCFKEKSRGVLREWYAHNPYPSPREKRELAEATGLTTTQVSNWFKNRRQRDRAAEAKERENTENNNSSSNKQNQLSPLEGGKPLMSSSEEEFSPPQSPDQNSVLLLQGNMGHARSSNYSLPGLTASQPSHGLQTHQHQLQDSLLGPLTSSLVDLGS
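Homogeneous AlphaScreen proximity assay pairing GST-Six1 with His-tagged Eya2 (added as 5X mix: 250 nM and 500 nM) in 50 mM Tris pH 8.0, 300 mM NaCl, 1 mM TCEP. Glutathione donor and nickel acceptor beads; 1 h, 37 °C, dark.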
The depositor's hits bear a star; ? = inconclusive; · = no result given; [ ] = another dose, or the depositor's remark. Sampled rows, rich in hits. Any-hit rate of the full collection: about 18%. Unless noted, calls follow the shape of the dose curve; as a rule, active = well fitted curve in the direction sought with a large enough effect; inconclusive = small, poorly fitted or top-dose-only effect, or another doubt; inactive = no such curve, though single readings can be large; an effect the other way counts as inactive or inconclusive. % is scaled to controls: 0 for no effect and ±100 for the full control effect.

SMILES	DT40 TDP1 no CPT	CtBP-E1A blk	IL-1B inflam inh	TDP1 block	DT40 TDP1 CPT	Six1-Eya2 inh
Cc1cccc(CSCCNC(=O)CN(c2ccccc2)S(=O)(=O)N(C)C)c1	20.6µM*	·	·	-1.1%	?	·
CN(C)S(=O)(=O)n1cc(/C=C(\NC(=O)c2ccccc2F)C(=O)NCCN2CCOCC2)c2ccccc21	11.6µM*	1.1	-4.9	·	?	-2.7
O=C(Nc1ccc(-c2cn3cccnc3n2)cc1)c1ccccc1F	16.4µM*	·	·	1.1%	?	·
N#C/C(=C/c1ccc(N2CCCCCC2)o1)c1ccc(F)cc1	4.61µM*	1.1	-69.5*	·	5.17µM*	0.8
COc1ccccc1OCC(=O)NC1CCCc2ccccc21 (stereo not given)	?	-3.5	3.5	-8.9%	-28.2%	1.5
COc1ccc(NC(=O)CSCc2cnn(-c3ccccc3)c2-n2cccc2)cc1	16.4µM*	·	·	0.0%	?	·
CN(C)S(=O)(=O)c1cccc(C(=O)OCC(=O)Nc2sccc2C(N)=O)c1	20.6µM*	-11.3	-16.6	1.0%	14.6µM*	-13.8
CC(=O)c1ccccc1NC(=O)c1ccc(OCc2c(C)noc2C)cc1	18.4µM*	-6.0	-66.4*	-3.6%	?	4.6
CCCCNc1c2c3c(cccc3n(C)c1=O)C(=O)c1ccccc1-2	18.4µM*	15.1	9.5	·	?	36.6
CCCCNc1ccc(C(CC(N)=O)NC(=O)c2ccccc2)cc1[N+](=O)[O-] (stereo not given)	14.6µM*	·	-11.6	6.2%	18.4µM*	-5.9
CC1CCC/C(=C\Nc2ccc(O)cc2)C1=O (stereo not given)	?	9.4	?	4.2%	20.6µM*	-2.4
Cc1cc(NC(=O)C(Cl)c2ccccc2)no1 (stereo not given)	?	-20.7	-83.4*	1.2%	7.31µM*	4.9
CN(C)c1ccc(-c2nnc(SCC(=O)NCc3ccco3)n2C)cc1	-17.6%	·	·	·	-7.6%	·
CC(=O)NC(=S)NNC(=O)C(c1ccccc1)c1ccccc1	20.6µM*	·	58.5	10.3%	13µM*	0.3
CCOC(=O)N1CCc2c(sc3c2c(=O)n(CCc2ccccc2)c(=O)n3CC(=O)Nc2cccc(C)c2)C1	?	·	·	9.0%	?	·
Cc1cc(OCC(=O)NCCCN2CCCC2=O)c2c(C)cc(=O)oc2c1	17.5%	-9.8	4.7	0.4%	5.2%	3.0
CCOc1ccc(/C=C2\SC(=S)N(CCCC(=O)NCCCN3CCOCC3)C2=O)cc1	?	-3.4	-89.4*	0.1%	18.4µM*	-15.6
O=C(Cn1ccc2cc(S(=O)(=O)N3CCCCCC3)ccc21)NCc1cccc(Cl)c1	18.4µM*	·	·	5.7%	?	·
O=C(c1ccc2ccccc2n1)N1CCN(S(=O)(=O)c2ccccc2)CC1	?	·	-10.9	0.4%	?	-0.1
Cc1cc(N2CCN(C(=O)c3ccco3)CC2)n2nc(C)c(-c3ccccc3)c2n1	23.1µM*	-1.6	?	9.5%	23.1µM*	0.0
O=C(Nc1ccc(F)cc1)C1CCCN(c2cnccn2)C1 (stereo not given)	?	·	1.0	4.7%	0.6%	-1.0
CC(C)(Oc1ccc(Cl)cc1)C(=O)Nc1nnc2n1CCS2	18.4µM*	·	·	5.5%	?	·
O=C(NC(=S)Nc1c(Cl)cc(Cl)cc1Cl)c1ccccc1	9.2µM*	7.2	-1.2	·	23.1µM*	-13.8
O=C(OCC(=O)N1CCCCC1)c1ccc2ccccc2n1	-24.1%	·	31.2	-1.6%	5.2%	-3.5
CCOc1ccc(CCNC(=O)CCc2cn(Cc3ccccc3F)c3ccccc23)cc1OCC	?	·	·	0.0%	?	·
SMILES	DT40 TDP1 no CPT	CtBP-E1A blk	IL-1B inflam inh	TDP1 block	DT40 TDP1 CPT	Six1-Eya2 inh
Cc1cc(C)cc(N2C(=O)CS(=O)(=O)C23C(=O)N(Cc2ccccc2)c2ccccc23)c1 (stereo not given)	-29.6%	·	·	-1.1%	-22.0%	·
Cc1ccc(CSc2ccc3nnc(-c4ccccn4)n3n2)cc1	16.4µM*	?	-10.0	4.7%	11.6µM*	?
COc1cc(C2NC(=O)NC(C)=C2C(=O)OCC2CCCO2)ccc1O (stereo not given)	-9.8%	21.7	1.1	3.3%	-13.9%	15.6
CCCN1C(=O)/C(=C/c2ccc(N3CCOCC3)cc2)NC1=S	14.6µM*	13.7	21.9	1.2%	?	12.6
COc1ccc(C(C)(C)C)cc1NC(=O)C1CC=CCC1C(=O)O (stereo not given)	14.6µM*	8.8	26.6	-9.2%	?	1.7
Cc1cc(-n2c(C)cc(C(=S)N3CCOCC3)c2C)ccc1Br	16.4µM*	-17.2	?	8.3%	14.6µM*	-23.6
CCC1COCCS(=O)(=O)N1Cc1ccccc1F (stereo not given)	-4.3%	0.0	9.1	·	-21.6%	19.1
COc1ccc(-c2ccc(CN3C(C)C(=O)N(Cc4cn(Cc5ccco5)nn4)CCS3(=O)=O)cc2)cc1 (stereo not given)	23.1µM*	0.4	5.9	·	20.6µM*	-21.4
COc1cccc(CC(NC(C)=O)C(=O)NC2CCN(c3c(Cc4ccccc4)c(C)nc4ncnn34)CC2)c1OC (stereo not given)	?	6.7	-16.1	-1.2%	-12.5%	4.1
COc1cc(C(C)=O)ccc1OCc1cn(CC(=O)c2ccc(O)cc2)nn1	-9.3%	-3.0	-2.7	·	?	-7.0
CN(Cc1cccc(F)c1)C(=O)c1cccc(S(=O)(=O)N2CCN(Cc3ccccc3)CC2)c1	?	-2.4	-25.6	5.3%	?	-10.1
Cc1ccccc1-c1csc(C(O)(c2ccccc2)C(F)(F)F)n1 (stereo not given)	?	5.0	0.0	·	?	1.0
Brc1ccc(/C=N/Nc2nc3ccccc3o2)cc1	-3.6%	-12.8	-10.4	·	-23.7%	-8.1
Cc1ccc(S(=O)(=O)N2CCCC2C(=O)Nc2ccc(Br)cc2)cc1 (stereo not given)	14.6µM*	·	·	-1.2%	?	·
CCc1ccc(NC(=O)CN2CCN(Cc3ccccc3)S2(=O)=O)cc1	-23.9%	·	·	6.2%	-16.8%	·
COc1ccccc1N1CCN(c2cc(=O)n(Cc3ccc(F)cc3)c(=O)[nH]2)CC1	4.61µM*	7.8	32.4	0.0%	3.66µM*	0.0
Cc1ccc(N2C(=O)[C@@H]3[C@H](C2=O)C2c4ccccc4C=CN2[C@@H]3C(=O)c2ccco2)cc1 (stereo not given in full)	?	-2.4	33.4	10.0%	?	7.8
CN(C)S(=O)(=O)N(CC(=O)NCCSCc1cccc(Cl)c1)c1ccccc1	23.1µM*	·	·	1.1%	?	·
O=C(Cn1cnc2c(OCc3ccccc3)ncnc21)NCc1ccccc1	16.4µM*	2.3	61.3	0.2%	?	0.8
